Test results taken from PubChem BioAssay (NCATS).
Records with an inconclusive call do not appear. Calls of active or inactive are those of the source. Unless noted, the call rests on the fitted dose curve; in most records, active means well fitted curve in the direction sought with a large enough effect; inconclusive means small, poorly fitted or top-dose-only effect, or another doubt; inactive means no such curve, though single readings can be large; an effect the other way counts as inactive or inconclusive.

Experiments:
[1] = target: Lysosomal acid glucosylceramidase (Homo sapiens) (UniProt P04062); experiment: Glucocerebrosidase-p2 (AID 348; in the data active means potency below about 10 µM; further: potency means the concentration at half of the fitted maximal effect); details: purified GBA, blue fluorogenic substrate, 40 min
Method in brief: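 Normal human glucocerebrosidase (0.2 nM) with blue fluorogenic substrate (80 uM final) in citrate/phosphate pH 5.9 with 10mM sodium taurocholate, 0.01% tween-20; 40 min RT, NaOH/glycine stop; fluorescence Ex 365/Em 440; AC50 from a titration from 0.6 nM upwards.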

[2] = AP1 Signaling Pathway (AID 357; active means well fitted curve in either direction with a large enough effect, not every such curve was filed as active;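 further: ME-180 reporter cells stimulated with EGF at its EC50 level; on the % scale 0 is the no-effect control and ±100 the full control effect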); details: ME-180 AP-1-bla reporter, EGF-induced, beta-lactamase ratio, 5 h; at 7.69 µM (top of the series) unless noted
Method in brief: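 Titration-series screen for positive or negative modulators of EC50 EGF-induced signaling in ME-180 cells carrying an AP-1-driven beta-lactamase reporter. After 5 hours at 37 degrees Celsius, CCF4 460nm/530nm emission ratio gave %Activity; AC50 values derived.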

[3] = NFAT Signaling Pathway (AID 444; active means well fitted curve in either direction with a large enough effect, not every such curve was filed as active;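 further: carbachol stimulus at about its EC50 of 1 µM final; on the % scale 0 is the no-effect control and ±100 the full control effect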); details: Jurkat NFAT-bla M1, carbachol, beta-lactamase ratio, 5 h; at 7.69 µM (top of the series) unless noted
Method in brief: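 Read-out: CCF4 FRET ratio (460 nm/530 nm) after 1 h RT dye loading, used for %activity and AC50 from titration series. Cells: Jurkat NFAT-β-lactamase/M1 line, treated with compound plus 1 uM carbachol for 5 h, 37 °C.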

[4] = Stat Signaling Pathway (AID 446; active means well fitted curve in either direction with a large enough effect, not every such curve was filed as active;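 further: ME-180 cervical cancer cells given 40 pM IL-6 alongside compound; SIE-controlled beta-lactamase reporter measured as 460/530 nm FRET emission ratio; on the % scale 0 is the no-effect control and ±100 the full control effect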); details: ME-180 SIE beta-lactamase reporter, IL-6 stimulated, 5 h; at 7.69 µM (top of the series) unless noted
Method in brief: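 FRET read-out (405 nm excitation, 460/530 nm emission) of a beta-lactamase reporter under a STAT-inducible element in ME-180 cervical carcinoma cells. Cells with compound receive 40 pM IL-6 for 5 h. Values are normalised to AC90 stimulation and AC90 JAK-inhibitor controls.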

[5] = target: Mitogen-activated protein kinase 10 (Mus musculus) (UniProt Q61831); experiment: JNK3 AlphaScreen Assay (AID 530; active means well fitted curve in either direction with a large enough effect, not every such curve was filed as active;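 further: kinase came from lysate of stimulated human HepG2 cells; signal reports phosphorylation of biotinylated GST-cJun 1-79 at Ser73 with 10 µM ATP; on the % scale 0 is the no-effect control and ±100 the full control effect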); details: JNK3 lysate, c-Jun phosphorylation; series mostly up to 11.4 µM
Method in brief: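 qHTS titrations with 15 min compound pre-incubation before adding ATP (10 uM final). Read-out: AlphaScreen of Ser73-phosphorylated biotin-GST-cJun using HepG2 lysate JNK3 activated by IL-1β and TNFα.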

[6] = target: 3',5'-cyclic-AMP phosphodiesterase 4B (Homo sapiens) (UniProt Q07343); experiment: qHTS Assay for Inhibitors of PDE-IV (AID 607; active means well fitted activation curve with a large enough effect in the main read-out, with a control signal flat, not every such curve was filed as active; further: % of control where 0% means no effect); details: HEK293 ACTOne CNG channel cells, membrane potential fluorescence; series mostly up to 22.9 µM
Method in brief: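 Cell-based read-out of cAMP via a modified cyclic nucleotide-gated channel and membrane potential dye (535/590 nm) in HEK293 cells expressing PDE4 endogenously. Compounds tested up to 22.9 uM final; 100 uM RO 20-1724 reference.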

[7] = qHTS Assay for Identification of Small Molecule Agonists for Hypoxia Response Element Signaling Pathway (AID 914; active means well fitted activation curve with a large enough effect in the signal ratio, with a control signal flat, not every such curve was filed as active; the % refers to the signal ratio; further: % of control where 0% means no effect); details: ME-180 (cervical carcinoma) HRE-bla reporter, beta-lactamase ratio, CoCl2, 17 h; activation: active compounds read high
Method in brief: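 AC50 values come from titration-series %Activity, taken as the 460/530nm ratio of CCF4 fluorescence (excitation 405nm). CellSensor HRE-bla ME-180 cells were treated 17 hours at 37 C with compound plus an EC50 level of CoCl2.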

[8] = target: ATP-dependent 6-phosphofructokinase (Trypanosoma brucei brucei) (UniProt O15648); experiment: qHTS Assay to Find Inhibitors of T. brucei phosphofructokinase: hit validation (AID 492961); details: T. brucei PFK, ADP-Glo luminescence; series mostly up to 51.4 µM
Method in brief: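 In this biochemical qHTS validation, titrated compounds were tested against 1.25 nM PFK with 0.1 mM ATP and 0.5 mM F6P. Percent activity came from controls lacking or containing enzyme.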

[9] = target: Ubiquitin carboxyl-terminal hydrolase 1 (Homo sapiens) (UniProt O94782); experiment: Inhibitors of USP1/UAF1: Pilot qHTS (AID 504865); details: purified USP1/UAF1, Ub-rhodamine cleavage fluorescence; series mostly up to 114 µM;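 further: rhodamine fluorescence freed from ubiquitin-rhodamine substrate followed over time; top concentration of the series differs between compounds; on the % scale 0 is the no-effect control and ±100 the full control effect; nearly all actives have a fitted effect of over 35% in size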
Method in brief: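 In 50mM HEPES pH 7.8 containing 0.5mM EDTA, 1mM TCEP, 0.1 mg/ml BSA and 0.01% Tween-20, 1nM USP1/UAF1 is exposed to compound for 15 min, then Ub-Rho (150nM final) is added and fluorescence is read over time.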

[10] = target: Luciferin 4-monooxygenase (Photinus pyralis) (UniProt P08659); experiment: Biochemical firefly luciferase enzyme assay for NPC (AID 624030);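 further: purified P. pyralis luciferase at 10 nM with luciferin and ATP substrate; 0% = DMSO and -100% = full luciferase inhibition by PTC124 control; nearly all actives have a fitted effect of over 70% in size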; details: purified P. pyralis luciferase, luminescence, 5 min; series mostly up to 58.6 µM
Method in brief: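 Direct inhibition of firefly luciferase enzyme (10 nM final, 50 mM Tris Acetate) assessed by luminescence within 5 minutes. Percent activity scaled between DMSO and PTC124 positive control, with concentration-effect curves classified by fit quality and response.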

[11] = S16 Schwann cell PMP22 intronic element firefly luciferase assay (AID 624032); details: S16 rat Schwann cells, PMP22 element FLuc, 24 h; series mostly up to 57.5 µM;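 further: plate controls were DMSO for no effect and PTC124 positive control mean for full effect; nearly all actives have a fitted effect of over 30% in size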
Method in brief: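 Luciferase reporter of PMP22 intronic-element expression in stably transfected S16 rat Schwann cells, read by ONE-Glo luminescence after 24 h compound exposure at 37 C. Activity scaled between DMSO (0%) and positive-control PTC124; concentration-effect curves quality-classified.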

[12] = qHTS profiling for inhibitors of Plasmodium falciparum proliferation (AID 504749);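 further: 0% = DMSO vehicle and full inhibition = artemisinin control; nearly all actives have a fitted effect of over 60% in size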; details: P. falciparum in erythrocytes, SYBR Green DNA, 72 h, at 28.7 µM (top of the series)
Method in brief: (§1)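 SYBR Green fluorescence of parasite DNA, read after lysis and overnight dark incubation, measured growth over 72 h in erythrocyte culture at 0.3% parasitemia and 2.5% hematocrit. Data normalised to DMSO and 0.29 uM artemisinin, with plate-drift correction.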

[13] = system: 3D7; experiment: as above; details: P. falciparum in erythrocytes, SYBR Green DNA, 72 h; series mostly up to 28.7 µM
Method in brief: as §1

[14] = system: 7G8; experiment: as above; details: P. falciparum in erythrocytes, SYBR Green DNA, 72 h; series mostly up to 28.7 µM
Method in brief: as §1

[15] = system: AA1029; experiment: as above; details: P. falciparum in erythrocytes, SYBR Green DNA, 72 h; series mostly up to 28.7 µM
Method in brief: as §1

[16] = system: AS120; experiment: as above; details: P. falciparum in erythrocytes, SYBR Green DNA, 72 h; series mostly up to 28.7 µM
Method in brief: as §1

[17] = system: ATS189; experiment: as above; details: P. falciparum in erythrocytes, SYBR Green DNA, 72 h; series mostly up to 28.7 µM
Method in brief: as §1

[18] = system: ATS95; experiment: as above; details: P. falciparum in erythrocytes, SYBR Green DNA, 72 h; series mostly up to 28.7 µM
Method in brief: as §1

[19] = system: C2A; experiment: as above; details: P. falciparum in erythrocytes, SYBR Green DNA, 72 h; series mostly up to 28.7 µM
Method in brief: as §1

[20] = system: CP185; experiment: as above; details: P. falciparum in erythrocytes, SYBR Green DNA, 72 h; series mostly up to 28.7 µM
Method in brief: as §1

[21] = system: CP191; experiment: as above; details: P. falciparum in erythrocytes, SYBR Green DNA, 72 h; series mostly up to 28.7 µM
Method in brief: as §1

[22] = system: CP192; experiment: as above; details: P. falciparum in erythrocytes, SYBR Green DNA, 72 h; series mostly up to 28.7 µM
Method in brief: as §1

[23] = system: CP194; experiment: as above; details: P. falciparum in erythrocytes, SYBR Green DNA, 72 h; series mostly up to 28.7 µM
Method in brief: as §1

[24] = system: CP201; experiment: as above; details: P. falciparum in erythrocytes, SYBR Green DNA, 72 h; series mostly up to 28.7 µM
Method in brief: as §1

[25] = system: CP203; experiment: as above; details: P. falciparum in erythrocytes, SYBR Green DNA, 72 h; series mostly up to 28.7 µM
Method in brief: as §1

[26] = system: CP211; experiment: as above; details: P. falciparum in erythrocytes, SYBR Green DNA, 72 h; series mostly up to 28.7 µM
Method in brief: as §1

[27] = system: CP215; experiment: as above; details: P. falciparum in erythrocytes, SYBR Green DNA, 72 h; series mostly up to 28.7 µM
Method in brief: as §1

[28] = system: CP217; experiment: as above; details: P. falciparum in erythrocytes, SYBR Green DNA, 72 h; series mostly up to 28.7 µM
Method in brief: as §1

[29] = system: CP237; experiment: as above; details: P. falciparum in erythrocytes, SYBR Green DNA, 72 h; series mostly up to 28.7 µM
Method in brief: as §1

[30] = system: CP238; experiment: as above; details: P. falciparum in erythrocytes, SYBR Green DNA, 72 h; series mostly up to 28.7 µM
Method in brief: as §1

[31] = system: CP247; experiment: as above; details: P. falciparum in erythrocytes, SYBR Green DNA, 72 h; series mostly up to 28.7 µM
Method in brief: as §1

[32] = system: CP250; experiment: as above; details: P. falciparum in erythrocytes, SYBR Green DNA, 72 h; series mostly up to 28.7 µM
Method in brief: as §1

[33] = system: CP252; experiment: as above; details: P. falciparum in erythrocytes, SYBR Green DNA, 72 h; series mostly up to 28.7 µM
Method in brief: as §1

[34] = system: CP256; experiment: as above; details: P. falciparum in erythrocytes, SYBR Green DNA, 72 h; series mostly up to 28.7 µM
Method in brief: as §1

[35] = system: CP260; experiment: as above; details: P. falciparum in erythrocytes, SYBR Green DNA, 72 h; series mostly up to 28.7 µM
Method in brief: as §1

Sequence of ATP-dependent 6-phosphofructokinase (Trypanosoma brucei brucei) (O15648 whole entry, looked up): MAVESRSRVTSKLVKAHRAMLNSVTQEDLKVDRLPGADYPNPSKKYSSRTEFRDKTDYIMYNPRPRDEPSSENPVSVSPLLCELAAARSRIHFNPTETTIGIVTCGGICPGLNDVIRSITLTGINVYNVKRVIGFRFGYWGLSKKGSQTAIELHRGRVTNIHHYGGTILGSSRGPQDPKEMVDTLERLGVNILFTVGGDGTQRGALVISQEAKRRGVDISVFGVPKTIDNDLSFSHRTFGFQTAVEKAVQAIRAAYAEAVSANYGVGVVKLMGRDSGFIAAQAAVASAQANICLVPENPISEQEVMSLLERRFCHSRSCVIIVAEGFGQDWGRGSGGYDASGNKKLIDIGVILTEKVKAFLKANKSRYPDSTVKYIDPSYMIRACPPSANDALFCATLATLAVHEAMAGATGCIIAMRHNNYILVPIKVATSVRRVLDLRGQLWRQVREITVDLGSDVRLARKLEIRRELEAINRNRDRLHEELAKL
Sequence of 3',5'-cyclic-AMP phosphodiesterase 4B (Homo sapiens) (Q07343 whole entry, looked up): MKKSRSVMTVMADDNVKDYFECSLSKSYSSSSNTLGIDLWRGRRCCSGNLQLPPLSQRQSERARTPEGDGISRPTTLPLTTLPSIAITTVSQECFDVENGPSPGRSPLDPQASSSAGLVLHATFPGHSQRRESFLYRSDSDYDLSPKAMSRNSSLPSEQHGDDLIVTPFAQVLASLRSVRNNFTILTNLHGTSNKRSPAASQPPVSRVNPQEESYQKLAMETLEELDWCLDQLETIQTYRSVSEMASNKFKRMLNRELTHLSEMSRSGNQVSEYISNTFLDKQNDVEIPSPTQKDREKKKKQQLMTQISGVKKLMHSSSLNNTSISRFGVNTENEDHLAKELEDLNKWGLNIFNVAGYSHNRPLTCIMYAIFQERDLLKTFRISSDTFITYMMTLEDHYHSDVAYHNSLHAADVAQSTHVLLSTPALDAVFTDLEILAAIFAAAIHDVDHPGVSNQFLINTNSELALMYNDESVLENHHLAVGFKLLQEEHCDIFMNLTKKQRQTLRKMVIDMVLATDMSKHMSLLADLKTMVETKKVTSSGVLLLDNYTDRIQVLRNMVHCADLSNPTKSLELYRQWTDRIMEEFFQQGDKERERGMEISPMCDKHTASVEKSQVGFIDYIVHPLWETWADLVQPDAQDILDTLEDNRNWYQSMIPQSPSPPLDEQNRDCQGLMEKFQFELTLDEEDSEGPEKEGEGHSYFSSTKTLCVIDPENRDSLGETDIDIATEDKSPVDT
Sequence of Ubiquitin carboxyl-terminal hydrolase 1 (Homo sapiens) (O94782 whole entry, looked up): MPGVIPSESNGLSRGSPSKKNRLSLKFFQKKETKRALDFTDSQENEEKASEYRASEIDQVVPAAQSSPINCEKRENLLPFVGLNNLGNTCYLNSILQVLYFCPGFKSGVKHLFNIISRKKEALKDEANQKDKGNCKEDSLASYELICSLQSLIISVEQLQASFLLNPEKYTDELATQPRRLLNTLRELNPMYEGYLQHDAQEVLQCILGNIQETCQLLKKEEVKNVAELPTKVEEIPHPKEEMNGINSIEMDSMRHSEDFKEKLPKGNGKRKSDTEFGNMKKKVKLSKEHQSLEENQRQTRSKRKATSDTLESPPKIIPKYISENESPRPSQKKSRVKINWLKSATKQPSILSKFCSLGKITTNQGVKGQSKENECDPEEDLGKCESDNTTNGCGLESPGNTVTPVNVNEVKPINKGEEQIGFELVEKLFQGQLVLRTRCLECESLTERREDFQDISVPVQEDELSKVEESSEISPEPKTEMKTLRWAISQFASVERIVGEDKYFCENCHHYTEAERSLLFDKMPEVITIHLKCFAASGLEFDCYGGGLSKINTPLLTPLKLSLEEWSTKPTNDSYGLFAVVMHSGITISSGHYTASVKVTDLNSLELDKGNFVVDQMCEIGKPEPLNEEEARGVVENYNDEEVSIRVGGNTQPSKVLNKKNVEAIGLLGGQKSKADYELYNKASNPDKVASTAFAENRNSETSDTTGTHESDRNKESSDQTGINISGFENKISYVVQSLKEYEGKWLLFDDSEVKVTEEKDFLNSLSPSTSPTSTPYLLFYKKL
Sequence of Lysosomal acid glucosylceramidase (Homo sapiens) (P04062 whole entry, looked up): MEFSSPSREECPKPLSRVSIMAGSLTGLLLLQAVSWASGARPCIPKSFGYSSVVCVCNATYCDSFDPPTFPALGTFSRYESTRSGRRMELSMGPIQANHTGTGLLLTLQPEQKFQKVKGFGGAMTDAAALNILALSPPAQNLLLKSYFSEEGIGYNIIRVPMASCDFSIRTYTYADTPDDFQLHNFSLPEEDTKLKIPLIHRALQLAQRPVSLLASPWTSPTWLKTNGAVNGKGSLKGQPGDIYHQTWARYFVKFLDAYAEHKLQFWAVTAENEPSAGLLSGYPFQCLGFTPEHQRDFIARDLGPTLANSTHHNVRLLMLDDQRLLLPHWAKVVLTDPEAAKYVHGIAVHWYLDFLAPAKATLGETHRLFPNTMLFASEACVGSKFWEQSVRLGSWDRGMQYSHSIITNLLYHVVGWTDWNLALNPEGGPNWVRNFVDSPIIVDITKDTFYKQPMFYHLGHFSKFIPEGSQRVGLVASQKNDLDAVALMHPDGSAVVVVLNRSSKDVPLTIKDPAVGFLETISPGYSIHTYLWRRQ
Sequence of Luciferin 4-monooxygenase (Photinus pyralis) (P08659 whole entry, looked up): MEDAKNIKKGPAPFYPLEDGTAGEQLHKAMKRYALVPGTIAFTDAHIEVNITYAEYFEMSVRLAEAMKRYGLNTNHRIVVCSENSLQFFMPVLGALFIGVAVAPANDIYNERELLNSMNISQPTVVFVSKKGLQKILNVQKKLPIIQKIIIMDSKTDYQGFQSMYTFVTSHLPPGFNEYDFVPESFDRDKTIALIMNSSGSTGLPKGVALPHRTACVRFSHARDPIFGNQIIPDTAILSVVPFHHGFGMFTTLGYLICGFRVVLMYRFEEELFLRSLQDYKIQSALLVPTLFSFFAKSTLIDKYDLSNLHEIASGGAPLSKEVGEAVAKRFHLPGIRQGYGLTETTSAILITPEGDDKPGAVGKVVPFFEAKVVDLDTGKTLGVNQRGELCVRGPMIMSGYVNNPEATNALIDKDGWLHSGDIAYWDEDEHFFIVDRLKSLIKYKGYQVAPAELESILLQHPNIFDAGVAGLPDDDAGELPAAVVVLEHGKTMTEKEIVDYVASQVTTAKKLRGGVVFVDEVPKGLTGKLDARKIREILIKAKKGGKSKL

C[C@]12CC[C@H]3c4ccc(O)cc4CC[C@@H]3[C@H]1CC[C@@H]2OP(=O)(O)O
inactive: Potency [1] > 11.4 µM | activity change, negative = inhibition [2] -3.92% | activity change, negative = inhibition [3] 9.37% | activity, negative = inhibition [4] 2.17% | Potency [5] | Potency [6] | activation [7] 11.8% | outcome [8] | Potency [9] | outcome [10] | Potency [11] | activity, negative = inhibition ([12]; parasite line A) 12.7% | activity, negative = inhibition ([12]; parasite line B) 13.6% | Potency [13] | Potency [14] | Potency [15] | Potency [16] | Potency [17] | Potency [18] | Potency [19] | Potency [20] | Potency [21] | Potency [22] | Potency [23] | Potency [24] | Potency [25] | Potency [26] | Potency [27] | Potency [28] | Potency [29] | Potency [30] | Potency [31] | Potency [32] | Potency [33] | Potency [34] | Potency [35]
